Measurements taken from PubChem BioAssay AID1508647 (National Center for Advancing Translational Sciences (NCATS), 2021).
The list shows a part of the results. Inconclusive results are not listed. Activity calls are given as the source filed them. Calls come from the whole dose curve; as a rule, active = well fitted inhibition curve with a large enough effect; inconclusive = small, poorly fitted or top-dose-only effect, or another doubt; inactive = no such curve, though single readings can be large or run the other way.

Target: Peripheral myelin protein 22 (Rattus norvegicus) (UniProt P25094)
Assay: Cell-based HiBiT reporter assay to measure PMP22 protein expression in S16 Pmp22-HiBiT cells - Confirmatory screen
Conditions: S16 Schwann cells Pmp22-HiBiT, luminescence, 48 h; series mostly up to 27.9 µM; activity change, negative = inhibition: at the top concentration
From the text: Assay Provider: Jim Inglese Ph.D. National Center for Advancing Translational Science, National Institutes of Health, Rockville, MD CMT is a heterogeneous group of neurological disorders that affect approximately 1 in 2,500 people. In particular, the most common form of CMT, CMT1A is genetically linked to the duplication of the PMP22 gene which leads to Schwann cell overexpression, thus manifesting itself as a typical case of dose-sensitive diseases. […] We can further discriminate the effect of all transcriptionally active molecules on PMP22 translation or stability with an assay that incorporates a short NLuc peptide (HiBiT) at the C-terminus of expressed PMP22 (S16(f8) PMP22-HiBiT) allowing alpha complementation and luminescence detection of membrane-associated PMP22 protein. […] Miniaturization of these assays to 1536-well plate format for quantitative high throughput screening (qHTS) yielded rich data sets immediately from the qHTS assay (S16(c9) Pmp22-F2sN), when compared with data from a cell viability assay (Cell TiterGlo) to identify compounds that decreased the output signals through cellular toxicity to streamline the selection process of actives for subsequent characterization using the HiBiT assay (S16(f8) PMP22-HiBiT). […]

Chain of Peripheral myelin protein 22 (Rattus norvegicus) (P25094 whole entry, looked up): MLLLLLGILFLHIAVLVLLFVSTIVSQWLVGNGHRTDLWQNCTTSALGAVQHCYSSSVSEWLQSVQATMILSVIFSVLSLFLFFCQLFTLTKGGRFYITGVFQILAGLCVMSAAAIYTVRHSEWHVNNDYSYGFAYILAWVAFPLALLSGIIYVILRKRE

Row | SMILES | activity change, negative = inhibition
1 | Cc1ccc(NC(=O)c2nc(S(=O)(=O)Cc3cccc(C)c3)ncc2Cl)cc1 | -14.3% (inactive)
